Drawing on PubChem BioAssay AID588342 (National Center for Advancing Translational Sciences (NCATS), 2011), this text covers Potency for 103 compounds.

Screen size: about 360,000 compounds; about 25,000 (6.9%) were called active. Where a call stands in place of a potency, no number is given. Another 9% or so got no clear call; they are omitted. Calls follow the shape of the dose curve; as a rule, active = well fitted inhibition curve with a large enough effect; inconclusive = small, poorly fitted or top-dose-only effect; inactive = flat fitted curve, though single readings scatter. This excerpt belongs to a sample that is enriched for actives.
Potency is read from the fitted curve at half-maximal effect.

Luciferin 4-monooxygenase (Photinus pyralis), sequence (P08659 whole entry, looked up): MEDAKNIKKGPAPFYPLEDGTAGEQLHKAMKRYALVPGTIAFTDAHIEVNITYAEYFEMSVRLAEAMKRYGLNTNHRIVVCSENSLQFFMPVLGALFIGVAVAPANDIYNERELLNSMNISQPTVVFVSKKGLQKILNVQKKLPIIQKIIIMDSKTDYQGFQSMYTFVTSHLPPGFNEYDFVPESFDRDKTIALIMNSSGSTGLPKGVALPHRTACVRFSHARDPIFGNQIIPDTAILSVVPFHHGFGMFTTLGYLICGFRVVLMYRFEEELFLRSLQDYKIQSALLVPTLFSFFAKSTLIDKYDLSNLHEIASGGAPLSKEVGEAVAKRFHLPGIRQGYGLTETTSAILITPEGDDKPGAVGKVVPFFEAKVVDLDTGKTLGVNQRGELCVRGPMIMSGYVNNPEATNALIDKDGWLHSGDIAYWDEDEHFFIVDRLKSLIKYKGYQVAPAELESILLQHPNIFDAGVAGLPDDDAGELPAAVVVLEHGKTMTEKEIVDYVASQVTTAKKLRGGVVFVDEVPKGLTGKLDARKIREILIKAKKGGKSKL

The target in this assay is Luciferin 4-monooxygenase (Photinus pyralis) (UniProt P08659). Put plainly: qHTS profiling assay for firefly luciferase inhibitor/activator using purifed enzyme and Km concentrations of substrates (counterscreen for miR-21 project). Also: nearly all actives have a fitted effect of over 55% in size. Particulars: purified FLuc, luminescence inhibition; series mostly up to 57.5 µM. The gist of the method:
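Purified P. pyralis luciferase, 10 nM final, with Km-level 10 uM D-luciferin and 10 uM ATP in 50 mM Tris acetate pH 7.5, 10 mM Mg acetate, 0.01% Tween-20, 0.05% BSA; 6-point qHTS titration about 60 µM downward; luminescence read.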
On the technique in general: In qHTS, concentration-response curves come from the screen itself.
Take `CCCCn1cc(S(=O)(=O)c2ccc(OCC)cc2)c(=O)c2cc(OC)c(OC)cc21`: the Potency result is “inactive”.

For `CC(C)(C)OC(=O)N1CCC(c2c(C(=O)Nc3ccc4c(c3)OCO4)cnn2-c2ccccc2)CC1`, the Potency entry is “inactive”.

In the case of `O=C(Nc1nc2ccccc2s1)c1ccc2c(c1)OCO2`, the Potency was 0.301 µM (active).

With `CCOC(=O)c1c(C)[nH]c(C)c1S(=O)(=O)N1CCC(C(=O)Nc2ccc(C)c(Cl)c2)CC1`, the Potency result was “inactive”.

Consider `CC(=O)c1ccc(NC(=O)c2cc(-c3cccs3)on2)cc1`, for which the Potency result was “inactive”.

In the case of `CCCc1cc(=O)[nH]c(SCc2cc(=O)oc3c(C)c(C)ccc23)n1`, the Potency entry is “inactive”.

Turning to `CN(C)c1cccc(C(=O)N2CCC(n3nccc3NC(=O)C3CCOC3)CC2)c1` (stereo not drawn), the Potency result was “inactive”.

On to `COC(=O)c1ccc(Sc2ccc(F)cc2)c(N)c1`, for which the Potency is 21.3 µM (active).

For the compound `COc1ccccc1C(=O)Nn1cnnc1`, the Potency entry was “inactive”.

As to `COc1ccccc1-c1cc(C(F)(F)F)nc(S(=O)(=O)CCCC(=O)Nc2ccc(F)cc2F)n1`, the Potency result is “inactive”.

As for `CCN(CC)S(=O)(=O)c1ccc(Cl)c(C(=O)NCCN2CCOCC2)c1`, the Potency result was “inactive”.

As to `O=C(OCc1ccc(Br)cc1)c1cccc(-c2nnc(-c3ccccc3)o2)c1`, the Potency result is “inactive”.

For `CC1(C(=O)N/N=C/c2cc3c(cc2Br)OCO3)CC1(Br)Br` (stereo not drawn), the Potency result is “inactive”.

As to `CN(C)Cc1c(C#N)c2ccccc2n1C`, the Potency entry is “inactive”.

In the case of `O=C(COc1ccccc1F)OCc1cc(=O)n2nc(C3CCCCC3)sc2n1`, the Potency result is “inactive”.

As to `Cc1cc(C)n2nc(C(=O)Nc3cccc(S(=O)(=O)N4CCOCC4)c3)nc2n1`, the Potency entry is “inactive”.

Take `CN(c1cccc(NC(=O)Nc2ccc(Cl)cc2)c1)S(C)(=O)=O`: the Potency was 2.39 µM (active).

As for `Cc1ccc(O)c(NC(=O)c2cc(-c3ccco3)on2)c1`, the Potency was 6.01 µM (active).

As to `NS(=O)(=O)c1ccc(NC(=S)N2CCCC2)cc1`, the Potency entry was “inactive”.

Consider `COc1ccc(CCNC(=O)C(=O)NCC(c2ccco2)S(=O)(=O)c2cccs2)cc1OC` (stereo not drawn), for which the Potency result was “inactive”.

Take `COC(=O)c1cn(CC(=O)NCc2cccs2)c2ccccc12`: the Potency entry was “inactive”.

As for `O=S(=O)(NC1CCN(S(=O)(=O)c2ccc3c(c2)OCCO3)CC1)c1c(F)cccc1F`, the Potency entry is “inactive”.

For `COc1ccc2nc(Nc3nc4cc5c(cc4s3)OCCO5)sc2c1`, the Potency was 9.53 µM (active).

For the compound `Cc1ccc(C)c(NC(=O)CN(C)C(=O)c2ccc3ncsc3c2)c1`, the Potency result was “inactive”.

For `CNS(=O)(=O)c1ccc(NC(=O)Nc2ccc3c(c2)OCO3)cc1`, the Potency was 6.01 µM (active).

As to `COc1ccc(CNC(=O)Cn2nnc(-c3ccccc3F)n2)cc1`, the Potency entry was “inactive”.

Consider `COc1ccc(-c2nc3ccc(C(=O)NCc4ccc(C)cc4)cc3nc2-c2ccc(OC)cc2)cc1`, for which the Potency result was “inactive”.

Take `Cc1[nH]n(C(N)=S)c(=O)c1N=Nc1ccc(Cl)cc1Cl`: the Potency is 10.7 µM (active).

For the compound `CCOc1ccccc1N(CC)C(=O)Nc1cn(C)c(=O)c2ccccc12`, the Potency entry was “inactive”.

As to `Cc1nc2cc(NC(=O)Nc3cccc(F)c3)ccc2n1C`, the Potency was 0.757 µM (active).

For `COc1ccc(OC)c(NC(=O)c2ccc3c(c2)CCN3S(C)(=O)=O)c1`, the Potency result is “inactive”.

For the compound `Cc1ccc(NC(=O)c2cnc(SCC(=O)NCC3CCCO3)n(C)c2=O)cc1` (stereo not drawn), the Potency was 9.53 µM (active).

Consider `O=C(NCC(c1ccc(Cl)cc1)N1CCOCC1)c1ccccc1F` (stereo not drawn), for which the Potency result is “inactive”.

`CCOC(=O)c1ccc(N2C(=O)c3n[nH]c(-c4ccco4)c3C2c2ccc(O)cc2)cc1` (stereo not drawn): the Potency result is “inactive”.

Turning to `CC(=O)Nc1ccc(NC(=O)CCCNC(=O)c2ccc(Cl)cc2)cc1`, the Potency entry is “inactive”.

In the case of `CCOC(=O)N1CCN(C(=O)C(=O)Nc2sc3c(c2C#N)CC(C)(C)OC3)CC1`, the Potency was 16.9 µM (active).

As for `Cc1cc(CO)nn1-c1ccc([N+](=O)[O-])cc1`, the Potency result was “inactive”.

Take `CCCCN(C(=O)C1=NN(c2cc(C)ccc2C)C(=O)CC1)c1c(N)n(CCC)c(=O)[nH]c1=O`: the Potency entry was “inactive”.

With `CS(=O)(=O)Nc1cccc(C2=NN(S(=O)(=O)c3ccccc3)C(c3cccs3)C2)c1` (stereo not drawn), the Potency result was “inactive”.

`COCCCN(C(=S)Nc1c(C)cc(C)cc1C)C(C)c1ccncc1` (stereo not drawn): the Potency entry is “inactive”.

Regarding `CCOC(=O)c1sc(/N=C/C2=C(O)CC(C)(C)CC2=O)c(C(=O)OCC)c1C`, the Potency is 19 µM (active).

With `CCc1ccc(C2C(C(=O)Nc3ccccc3)=C(C)Nc3c(C(=O)Nc4ccc(C)cc4)cnn32)cc1` (stereo not drawn), the Potency result is “inactive”.

Regarding `CN(C(=O)COC(=O)c1ccc(Br)o1)c1c(N)n(Cc2ccccc2)c(=O)[nH]c1=O`, the Potency result is “inactive”.

As to `CCN(CC)S(=O)(=O)c1cc(C(=O)Nc2cc(S(=O)(=O)N3CCOCC3)ccc2N2CCCC2)ccc1F`, the Potency entry is “inactive”.

In the case of `Cc1ccc(OC(=O)CCC(=O)Nc2ccc(Br)cc2)cc1`, the Potency result was “inactive”.

For the compound `Cc1ccccc1NC(=S)NC(=O)Cc1ccc(Cl)cc1`, the Potency entry was “inactive”.

With `CCOC(=O)c1ccc(NC(=O)C2CC(=O)NC(=Nc3ccc(C)c(C)c3)S2)cc1` (stereo not drawn), the Potency entry was “inactive”.

As for `Cc1cccc(NC(=O)N2CCN(C)c3ncccc32)c1C`, the Potency entry was “inactive”.

`Cc1ccc(NC(=O)c2cc3ccccc3o2)cc1`: the Potency is 3.38 µM (active).

Consider `Cc1cccc(N2CCN(C(=O)Cn3ncc4c5ccccc5n(C)c4c3=O)CC2C)c1` (stereo not drawn), for which the Potency result was “inactive”.

For the compound `O=C(/C=C/c1ccco1)Nc1cccc(-c2nc3ccccc3[nH]2)c1`, the Potency was 7.57 µM (active).

As to `COc1ccc(-c2cn3ccsc3n2)cc1`, the Potency was 2.39 µM (active).

Regarding `Cc1ccnc(-n2sc3ccccc3c2=O)n1`, the Potency is 9.53 µM (active).

Take `Cc1oc(C)c2c(=O)cc(-c3ccc4c(c3)OCO4)cc(OC(=O)c3ccc(Cl)cc3)c12`: the Potency entry was “inactive”.

Take `CCc1nn(CC(=O)NCC(C)c2ccccc2)c(=O)c2cc3occc3n12` (stereo not drawn): the Potency entry was “inactive”.

With `Cc1cccc(C(=O)N2CCc3cc(CNC(=O)Cc4ccc(F)cc4)ccc32)c1`, the Potency result was “inactive”.

As for `COc1ccc(C)cc1N(C)C(=O)c1coc(=O)c2ccccc12`, the Potency entry is “inactive”.

As for `O=C(Nc1ccc(CN2CCOCC2)cc1)c1cc(Cl)ccc1Cl`, the Potency result is “inactive”.

For the compound `O=C(Nc1cccc(C(=O)N2CCCC2)c1)c1ccccc1`, the Potency result was “inactive”.

As to `S=C(Nc1ccc(Br)cc1Cl)NC1CCN(Cc2ccccc2)CC1`, the Potency entry was “inactive”.

For `COc1ccc(C2CC(=O)N(Cc3ccccc3C)c3c2c(C)nn3-c2nc(C)cc(C)n2)c(OC)c1` (stereo not drawn), the Potency entry was “inactive”.

As for `COc1ccc(CCN=C2SCC(=O)N2Cc2ccccc2)cc1OC`, the Potency result is “inactive”.

Take `O=C(Oc1ccc(-c2nnco2)cc1)c1ccc(F)c(S(=O)(=O)N2CCOCC2)c1`: the Potency entry is “inactive”.

In the case of `N#Cc1ccccc1Sc1ccccc1C(=O)OCC(=O)NC1CCCCC1`, the Potency result is “inactive”.

As for `Cc1ccc(-n2ncc3c(Nc4cccc(C(=O)O)c4)ncnc32)cc1`, the Potency was 0.953 µM (active).

Consider `COc1ccccc1C(CNC(=O)c1cccc(S(=O)(=O)Nc2ccc(F)cc2)c1)N(C)C` (stereo not drawn), for which the Potency result is “inactive”.

As to `O=C(c1ccc(Cl)c(Cl)c1)N1CCCC1`, the Potency result is “inactive”.

Regarding `CCN(CC)c1ccc(/C=N/NC(=O)CNC(=O)c2cccs2)cc1`, the Potency was 23.9 µM (active).

On to `COc1cccc(-c2nc(CS(=O)(=O)CC(=O)N3CCN(c4cc(C)ccc4C)CC3)c(C)o2)c1`, for which the Potency entry was “inactive”.

As for `CCOC(=O)c1cccnc1NC(=O)c1ccncc1`, the Potency result is “inactive”.

As to `Cc1ccc2sc(N(Cc3cccnc3)C(=O)C3COc4ccccc4O3)nc2c1C` (stereo not drawn), the Potency result was “inactive”.

Consider `CC(=O)Nc1ccc(S(=O)(=O)NC2(C(F)(F)F)C(=O)NC(C)=C2C#N)cc1` (stereo not drawn), for which the Potency result was “inactive”.

With `Cc1ccsc1CN(C(=O)c1oc2ccc(Br)cc2c1C)C1CCS(=O)(=O)C1` (stereo not drawn), the Potency result was “inactive”.

As for `O=C(CSc1ccc(-c2ccccc2)nn1)NCC1CCCO1` (stereo not drawn), the Potency result is “inactive”.

`O=C(CN1CCN(S(=O)(=O)c2cccc(Cl)c2)CC1)N1CCCCC1`: the Potency entry was “inactive”.

Turning to `CN1CCN(C(=O)CCc2ncc(C(F)(F)F)cc2Cl)CC1`, the Potency result is “inactive”.

Consider `O=C1C2C3C=CC(C3)C2C(=O)N1c1ccc(S(=O)(=O)Nc2nccs2)cc1` (stereo not drawn), for which the Potency result is “inactive”.

Take `CCOC(=O)c1c(C)oc2nc(C)nc(N(CC(C)C)CC(C)C)c12`: the Potency result is “inactive”.

Consider `O=C(NC(Nc1nc2ccc([N+](=O)[O-])cc2s1)(C(F)(F)F)C(F)(F)F)c1ccccc1`, for which the Potency entry was “inactive”.

As to `Cc1cccc(N2C(=O)CC(SC(N)=Nc3ccccc3)C2=O)c1` (stereo not drawn), the Potency entry was “inactive”.

On to `Cc1ccc(-n2c(C)cc(C(=O)CSc3nnc4ccccn34)c2C)cc1`, for which the Potency was 2.13 µM (active).

Regarding `COc1ccc(/C=C2\SC(=S)N(CCC(=O)Nc3cccc(C(=O)O)c3)C2=O)cc1OC`, the Potency was 6.75 µM (active).

For `CCN(C(=O)COC(=O)CCOc1cccc(C)c1)c1c(N)n(Cc2ccccc2)c(=O)[nH]c1=O`, the Potency result was “inactive”.

For `COc1ccc(OC)c(-n2nnc(-c3nc(-c4cc(OC)c(OC)c(OC)c4)no3)c2C)c1`, the Potency entry is “inactive”.

Regarding `O=c1c(-c2ccccc2)coc2cc(O)ccc12`, the Potency is 15.1 µM (active).

Turning to `Cc1noc(C)c1C(=O)Nc1ccccn1`, the Potency result is “inactive”.

Turning to `CCCCN(C(=O)C1CCC1)c1c(N)n(Cc2ccccc2)c(=O)[nH]c1=O`, the Potency result was “inactive”.

Regarding `Cc1ccc(C(=O)Nc2ccccc2F)cc1S(=O)(=O)N1CCOCC1`, the Potency entry was “inactive”.

On to `CN(C)c1ccnc2sc3c(=O)n(Cc4ccccc4)cnc3c12`, for which the Potency result was “inactive”.

Take `CCc1ccc(-c2cc(C(=O)NN3CCN(C)CC3)c3ccccc3n2)cc1`: the Potency was 2.69 µM (active).

Regarding `Nc1ccccc1Sc1cc(Cl)nnc1Cl`, the Potency entry was “inactive”.

`CCN(CC)c1ccc(/C=N/NC(=O)c2cnccn2)c(O)c1`: the Potency is 9.53 µM (active).

Take `CCCN1CCN(CCCNC(=O)Cn2nc(CC)n3c(cc4occc43)c2=O)CC1`: the Potency entry was “inactive”.

As for `COc1ccccc1N1CCN(c2ncnc3onc(-c4ccc(F)cc4)c23)CC1`, the Potency result is “inactive”.

For the compound `Cc1ccc2ncc(C(=O)Nc3ccc(OC(F)(F)F)cc3)c(=O)n2c1`, the Potency result is “inactive”.

Take `CCC(=O)NC(Nc1cc(C)ccn1)(C(F)(F)F)C(F)(F)F`: the Potency result was “inactive”.

On to `O=C(CCCCn1c(=O)c2ccccc2n(CC(=O)Nc2cccc(C(F)(F)F)c2)c1=O)NCc1ccc2c(c1)OCO2`, for which the Potency entry was “inactive”.

`COCCN1C(=O)C(=O)/C(=C(/O)c2ccc(S(=O)(=O)N3CCOCC3)cc2)C1c1ccc(O)c(OC)c1` (stereo not drawn): the Potency entry is “inactive”.

For `CCCC(=O)N1CCN(c2nc3c(OC)ccc(C)c3s2)CC1`, the Potency entry is “inactive”.

As for `O=S(=O)(NCCCCCCNS(=O)(=O)c1c(F)cccc1F)c1ccc2c(c1)OCCO2`, the Potency result is “inactive”.

As to `Cc1nnc(SCc2nc3ccccc3nc2C)s1`, the Potency result is “inactive”.

Consider `O=C(CSc1oc(-c2ccccc2)nc1S(=O)(=O)c1ccc(Br)cc1)NC1CCCCC1`, for which the Potency result is “inactive”.

Consider `CC(=O)Nc1cccc(NC(=O)CSc2cn(CC(=O)N3CCCC3)c3ccccc23)c1`, for which the Potency result was “inactive”.
